PubChem BioAssay AID430 (Sanford-Burnham Center for Chemical Genomics, 2006)
The campaign covered roughly 63,000 compounds. About 1,100 (1.7%) were called active. The entries come from a sample that favours actives as a whole. Results with a measured potency or affinity are listed apart. Unmarked numbers belong to inactive results. Rule as the data show it: active = cytotoxicity above about 50%; inactive = the rest.

Assay: cytotoxicity in HPDE-C7 cells, cell-based, fluorescence, HTS (AID 430);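 also: cells exposed to compound for 48 hours before viability readout; 0% = vehicle and 100% = reference cytotoxic drug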
Details: HPDE-C7 pancreatic duct cells viability, at 10 µM, active compounds read high
In the case of COc1ccc(-c2nsc3c(N4CCCC4)ncnc23)cc1, the cytotoxicity is reported as 7.9%. In the case of O=C(CNC1CCCCCC1)Nc1ccc(S(=O)(=O)NC2CC2)cc1, the cytotoxicity is reported as -6.7%. With CC1CCN(C(=O)CSc2nc(N)c3c4c(sc3n2)CN(C)CC4)CC1 the cytotoxicity was 5.8%. In the case of NC1=NC2(CCC(c3ccccc3)CC2)n2c(nc3ccccc32)N1 (centres undefined), the cytotoxicity is reported as 77.1% (active). For Clc1ccccc1Cn1nnc2c(N3CCCC3)ncnc21, the cytotoxicity was 5%. In the case of CCN(CC)c1ccc(NC(=O)c2cccc(OC)c2)c(C)c1, the cytotoxicity is reported as 39.6%. CCc1nnc(NC2=NCCC2)s1 showed a cytotoxicity of -21.5%. Work on CCOc1ccccc1OCC(=O)O yielded a cytotoxicity of 4.2%. In the case of Cc1ccc(O)c(Sc2cc(C)ccc2O)c1, the cytotoxicity is reported as 52.6% (active). O=C(Cn1c(CO)nc2ccccc21)Nc1cc(C(F)(F)F)ccc1N1CCOCC1 showed a cytotoxicity of 5.6%. In the case of COc1ccc(OC)c(Nc2cc(-c3ccccc3)nc(N)n2)c1, the cytotoxicity is reported as 68.5% (active). With Cc1cccc(N2CCN(C(=O)c3cc4c(=O)n(C)c5ccccc5c4n3C)CC2)c1C the cytotoxicity was 61.6% (active). For CCOC(=O)CSC1=C(C#N)C(c2ccc(F)cc2)C(C(C)=O)=C(C)N1 (centres undefined), the cytotoxicity was 0.3%. For CCC(C)Nc1nc(-c2cccc(OC)c2O)nc2ccccc12 (centres undefined), the cytotoxicity was 107% (active). Cc1ccc(-c2cn3cccnc3n2)cc1NC(=O)c1c(-c2ccccc2Cl)noc1C gave a cytotoxicity of 40.2%. Work on Cc1nn(C(C)(C)C)c(OC(=O)C2CCCC2)c1S(=O)(=O)c1ccccc1 yielded a cytotoxicity of -9.3%. For CCCSC1=C(C#N)C(c2ccccc2C)CC(=O)N1 (centres undefined), the cytotoxicity was 10.1%. In the case of Cc1ccc2oc(=O)cc(CN3CCC(C)CC3)c2c1, the cytotoxicity is reported as 0.7%. In the case of CCOC(=O)c1ccccc1NC(=O)CN1CCC(n2nnc3cc(F)ccc32)CC1, the cytotoxicity is reported as 13.5%. Cc1cc(Nc2nc3c(c(=O)n(C)c(=O)n3C)n2C)n(-c2ccccc2)n1 showed a cytotoxicity of -9%. With N[C@@H](Cc1ccc(O)c(I)c1)C(=O)O the cytotoxicity was -10.4%. In the case of Cc1cccc(NC(=O)c2cc3n(n2)C(C(F)(F)F)CC(c2ccc4c(c2)OCO4)N3)c1 (centres undefined), the cytotoxicity is reported as 74.1% (active). In the case of CCOc1ccc(-c2nnc3n2N=C(c2ccc(OC)cc2)CS3)cc1, the cytotoxicity is reported as 0.1%. c1ccc(Nc2nc(N3CCOCC3)nc(N3CCOCC3)n2)cc1 showed a cytotoxicity of 3.2%.
